37 molecules from PubChem BioAssay (NCATS) can be followed below.

Inconclusive results are not listed. Unmarked numbers belong to inactive results. Calls of active or inactive are those of the source. The call rests on the fitted dose curve; in most records, active means well fitted curve in the direction sought with a large enough effect; inconclusive means small, poorly fitted or top-dose-only effect, or another doubt; inactive means no such curve, though single readings can be large; an effect the other way counts as inactive or inconclusive.

System in one assay: not listed separately
Description: Confirmatory screen NINDS Rhodamine qHTS for Zika virus inhibitors (AID 1347161). Further: nearly all actives have a fitted effect of over 60% in size. Further: potency means the concentration at half of the fitted maximal effect.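 On activity change, negative = inhibition: purified Zika NS2B-NS3 protease with linked NS2B cofactor domain and Rhodamine110 peptide substrate; plate controls were no-inhibitor control for no effect and no-enzyme control for full effect.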 As to conditions: purified enzyme assay, Rhodamine110 substrate fluorescence, 15 min; series mostly up to 114 µM; activity change, negative = inhibition: at the top concentration. The gist of the method:
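qHTS dose-response: 25 nM linked protease, pH 8.0 Tris/Tween buffer, cpd titration, 15 min RT preinc, 1.5 microM Rhod110 peptide, 15 min reaction (~15% conversion), Ex480/Em540; 4-parameter Hill fit.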
A general note: Quantitative high-throughput screening tests each substance at several concentrations.
Consider `COc1cc2c(CCNC(C)=O)c[nH]c2cc1O`, for which the “activity change, negative = inhibition” value is -13.7%.

For `Nc1ccc(-c2ccc3ccccc3n2)cc1`, the “activity change, negative = inhibition” value was -23.4%.

Consider `Cn1cc(C(F)(F)F)nc1-c1ccc(OCC(O)CNCCOc2ccc(O)c(C(N)=O)c2)cc1` (stereo not drawn), for which the “activity change, negative = inhibition” value is 20.8%.

As to `CCCC[C@@]1(C2CCCC2)Cc2cc(OCC(=O)O)c(Cl)c(Cl)c2C1=O`, the Potency is 7.82 µM (active).

The next assay deals with Lysine-specific demethylase 5B (Homo sapiens) (UniProt Q9UGL1). Description: Optimization screen for KDM5B Histone Demethylases FDH coupled qHTS against the LOPAC library (AID 1347166). Further: 0% is about no effect. As to conditions: KDM5B demethylation, FDH-coupled NADH fluorescence (FDH is formaldehyde dehydrogenase); at 57.5 µM (top of the series). The essentials: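 KDM5BDeltaAP (200nM final) in 50mM HEPES pH 7.5, 0.01% Tween-20 was preincubated with compound for 10 min at room temperature. A substrate mix of 12.5uM H3K4Me3, 25uM a-ketoglutarate, ascorbate, Fe2+, NAD+ and formaldehyde dehydrogenase was then added. NADH fluorescence (340/450 nm) was read initially and after 30 min.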
Lysine-specific demethylase 5B (Homo sapiens), sequence (Q9UGL1 whole entry, looked up): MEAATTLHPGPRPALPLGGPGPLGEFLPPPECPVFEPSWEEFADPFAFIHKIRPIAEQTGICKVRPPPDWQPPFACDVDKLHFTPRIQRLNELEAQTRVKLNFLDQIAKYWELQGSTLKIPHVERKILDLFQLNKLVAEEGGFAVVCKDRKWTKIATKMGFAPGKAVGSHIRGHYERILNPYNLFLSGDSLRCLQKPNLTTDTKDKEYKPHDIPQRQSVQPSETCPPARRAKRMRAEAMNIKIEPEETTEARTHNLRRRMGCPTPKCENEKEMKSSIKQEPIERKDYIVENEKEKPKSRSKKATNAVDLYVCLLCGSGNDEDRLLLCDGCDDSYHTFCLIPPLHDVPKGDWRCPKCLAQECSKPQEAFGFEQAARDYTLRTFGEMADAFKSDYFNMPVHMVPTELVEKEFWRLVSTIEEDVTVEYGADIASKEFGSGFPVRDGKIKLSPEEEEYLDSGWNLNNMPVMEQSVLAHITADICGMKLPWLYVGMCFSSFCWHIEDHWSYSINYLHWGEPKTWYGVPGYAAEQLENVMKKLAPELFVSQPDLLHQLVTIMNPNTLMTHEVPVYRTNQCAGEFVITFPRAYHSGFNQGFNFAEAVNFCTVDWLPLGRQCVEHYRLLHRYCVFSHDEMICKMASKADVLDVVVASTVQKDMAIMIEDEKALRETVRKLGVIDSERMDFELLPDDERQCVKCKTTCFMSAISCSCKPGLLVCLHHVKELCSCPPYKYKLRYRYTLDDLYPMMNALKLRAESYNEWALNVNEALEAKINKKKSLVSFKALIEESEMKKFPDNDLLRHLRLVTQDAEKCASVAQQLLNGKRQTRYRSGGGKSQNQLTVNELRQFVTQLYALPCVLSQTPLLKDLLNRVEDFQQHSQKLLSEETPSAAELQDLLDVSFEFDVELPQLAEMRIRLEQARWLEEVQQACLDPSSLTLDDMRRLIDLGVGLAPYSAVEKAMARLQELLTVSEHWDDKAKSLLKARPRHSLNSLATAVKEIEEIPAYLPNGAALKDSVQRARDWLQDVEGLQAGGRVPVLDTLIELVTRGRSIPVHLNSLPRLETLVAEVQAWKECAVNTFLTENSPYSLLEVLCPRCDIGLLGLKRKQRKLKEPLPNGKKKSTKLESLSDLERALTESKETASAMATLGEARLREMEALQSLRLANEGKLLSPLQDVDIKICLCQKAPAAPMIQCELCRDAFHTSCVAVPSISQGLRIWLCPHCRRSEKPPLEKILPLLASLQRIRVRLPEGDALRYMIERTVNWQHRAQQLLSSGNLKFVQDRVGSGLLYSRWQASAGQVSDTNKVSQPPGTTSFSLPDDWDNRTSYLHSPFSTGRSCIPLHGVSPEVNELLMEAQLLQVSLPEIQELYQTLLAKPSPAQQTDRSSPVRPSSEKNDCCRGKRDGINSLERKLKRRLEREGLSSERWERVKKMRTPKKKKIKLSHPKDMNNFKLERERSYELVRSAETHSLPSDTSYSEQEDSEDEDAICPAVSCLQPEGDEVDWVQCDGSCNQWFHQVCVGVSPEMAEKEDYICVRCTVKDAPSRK
Regarding `NCC(O)C1CCCCCCC1` (stereo not drawn), the activity, negative = inhibition was -4.79%.

On to `CCN1C(=O)C=CC1=O`, for which the activity, negative = inhibition was -3.85%.

On to `c1ccc2c(c1)CC(N1CCN(c3cccc4c3OCCO4)CC1)C2`, for which the activity, negative = inhibition is -5.51%.

Take `NC(=O)CNCCC(c1ccccc1)c1ccccc1`: the activity, negative = inhibition is 2.72%.

In the case of `N=C(N)c1ccccc1`, the activity, negative = inhibition is -3.44%.

Regarding `O=C(O)C1CCCNC1` (stereo not drawn), the activity, negative = inhibition is -0.313%.

`NOCC(=O)O`: the activity, negative = inhibition was -4.09%.

Regarding `OC[C@H]1O[C@@H](n2cnc3cncnc32)[C@H](O)[C@@H]1O`, the activity, negative = inhibition was -2.2%.

In the case of `Nc1nc2c(nc(Br)n2C2OC3COP(=O)(O)O[C@@H]3C2O)c(=O)[nH]1` (stereo partly drawn), the activity, negative = inhibition is -2.81%.

For `CC(=O)O[C@H]1Cc2ccccc2N(C(N)=O)c2ccccc21`, the activity, negative = inhibition was -5.85%.

As for `CO/N=C(\C(=O)N[C@@H]1C(=O)N2C(C(=O)O)=C(CSc3nc(=O)c(O)nn3C)CSC12)c1csc(N)n1` (stereo partly drawn), the activity, negative = inhibition was -14.3%.

Regarding `CC1CCN=C(N)S1` (stereo not drawn), the activity, negative = inhibition is -2.36%.

For the molecule `OC[C@H]1O[C@H](n2cnc3c(N[C@H]4CCC[C@@H]4O)ncnc32)[C@H](O)[C@@H]1O`, the activity, negative = inhibition was -3.36%.

For `CC(=O)[C@H]1CCC2C3CC=C4C[C@@H](OS(=O)(=O)O)CC[C@]4(C)C3CC[C@@]21C` (stereo partly drawn), the activity, negative = inhibition was 0.452%.

For the molecule `c1ccc(C2CN3CCSC3=N2)cc1` (stereo not drawn), the activity, negative = inhibition is -3.45%.

Take `N[C@@H](Cc1ccc(O)c(I)c1)C(=O)O`: the activity, negative = inhibition is -7.59%.

Consider `O=C(O)/C(=C/c1c(C(=O)O)[nH]c2cc(Cl)cc(Cl)c12)c1ccccc1`, for which the activity, negative = inhibition was -2.54%.

As to `Cn1cc(C(F)(F)F)nc1-c1ccc(OCC(O)CNCCOc2ccc(O)c(C(N)=O)c2)cc1` (stereo not drawn), the activity, negative = inhibition is -27.4%.

`CCOC(=O)C12CC1/C(=N/O)c1ccccc1O2` (stereo not drawn): the activity, negative = inhibition was -9.53%.

For the molecule `CCN(c1nc(N)c(C(=O)N=C(N)N)nc1Cl)C(C)C`, the activity, negative = inhibition was -3.16%.

For `CN1CCC2(CCN3CCc4c(oc5ccccc45)C3C2)N(C)C1=O` (stereo not drawn), the activity, negative = inhibition was -3.3%.

In the case of `CCCC[C@@]1(C2CCCC2)Cc2cc(OCC(=O)O)c(Cl)c(Cl)c2C1=O`, the activity, negative = inhibition was -4.31%.

With `Cc1ccc2c(c1)C(N1CCN(C)CC1)=Nc1cccnc1N2`, the activity, negative = inhibition is -6.11%.

On to `N[C@@H](CCC(=O)N[C@H](CSN=O)C(=O)NCC(=O)O)C(=O)O`, for which the activity, negative = inhibition was -9.68%.

Regarding `C[N+](C)(C)CC=O`, the activity, negative = inhibition is -0.629%.

`CCCCCCCCCCCCCCSCC(=O)O`: the activity, negative = inhibition was -24.4%.

In the case of `C[C@@H](NCCc1ccc(O)cc1)[C@@H](O)c1ccc(O)cc1`, the activity, negative = inhibition was -4.75%.

For `N[C@@H](Cc1c[nH]c2ccccc12)C(=O)O`, the activity, negative = inhibition was -20.4%.

For the molecule `NC1CCN(O)C1=O` (stereo not drawn), the activity, negative = inhibition is -8.73%.

Regarding `O[Si](CCCN1CCCCC1)(c1ccc(F)cc1)C1CCCCC1` (stereo not drawn), the activity, negative = inhibition is -4.4%.

As for `COc1cc(C(O)CO)ccc1O` (stereo not drawn), the activity, negative = inhibition was -5.15%.

For the molecule `CCC1(O)CC2CN(CCc3c([nH]c4ccccc34)[C@@](C(=O)OC)(c3cc4c(cc3OC)N(C)C3[C@]45CCN4CC=C[C@@](CC)([C@@H](OC(C)=O)[C@]3(O)C(=O)OC)[C@H]45)C2)C1` (stereo partly drawn), the activity, negative = inhibition is -13.4%.

`CC(C)(C)c1ccc(/C=C/C(=O)Nc2ccc3c(c2)OCCO3)cc1`: the activity, negative = inhibition is -12.1%.

`N=S(=O)(O)Cc1noc2ccccc12`: the activity, negative = inhibition was 3.62%.

System in the next assay: not listed separately
In words: Vero cells viability qHTS for Zika virus inhibitors (AID 1347167). Further: on the % scale 0 is the no-effect control and ±100 the full control effect. As to conditions: cytotoxicity counter-screen (Zika); series mostly up to 45.9 µM; activity change, negative = cytotoxicity: at the top concentration. The essentials: (§1)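 To flag cytotoxic protease inhibitors, viability is measured by ATP-dependent luminescence (CellTiter Glo) after cells attached overnight receive compound for 24 to 48 hours in DMEM with 4% FBS.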
For `C=CCN1CCc2c(cc(O)c(O)c2Br)[C@@H](c2ccccc2)C1`, the “activity change, negative = cytotoxicity” value is -5.74%.

In the case of `COc1cc2c(CCNC(C)=O)c[nH]c2cc1O`, the “activity change, negative = cytotoxicity” value was 0.0331%.

For `Nc1ccc(-c2ccc3ccccc3n2)cc1`, the “activity change, negative = cytotoxicity” value was -6.9%.

Turning to `Cn1cc(C(F)(F)F)nc1-c1ccc(OCC(O)CNCCOc2ccc(O)c(C(N)=O)c2)cc1` (stereo not drawn), the “activity change, negative = cytotoxicity” value is -4.82%.

Regarding `CCCC[C@@]1(C2CCCC2)Cc2cc(OCC(=O)O)c(Cl)c(Cl)c2C1=O`, the “activity change, negative = cytotoxicity” value was -0.62%.

System in the next assay: not listed separately
In words: HepG2 cells viability qHTS for Zika virus inhibitors (AID 1347168). Further: on the % scale 0 is the no-effect control and ±100 the full control effect. As to conditions: Zika counter-screen; series mostly up to 45.9 µM; activity change, negative = cytotoxicity: at the top concentration. The essentials:
as §1
As for `C=CCN1CCc2c(cc(O)c(O)c2Br)[C@@H](c2ccccc2)C1`, the “activity change, negative = cytotoxicity” value was -21.3%.

Regarding `COc1cc2c(CCNC(C)=O)c[nH]c2cc1O`, the “activity change, negative = cytotoxicity” value was -5.21%.

Consider `Nc1ccc(-c2ccc3ccccc3n2)cc1`, for which the “activity change, negative = cytotoxicity” value is -0.901%.

Consider `Cn1cc(C(F)(F)F)nc1-c1ccc(OCC(O)CNCCOc2ccc(O)c(C(N)=O)c2)cc1` (stereo not drawn), for which the “activity change, negative = cytotoxicity” value is -17.5%.

Regarding `CCCC[C@@]1(C2CCCC2)Cc2cc(OCC(=O)O)c(Cl)c(Cl)c2C1=O`, the “activity change, negative = cytotoxicity” value was -5.02%.
